Shown are actives, neighbours in structure and some others; about 18% of the full set was active somewhere.
VP16 counter: VP16 counterscreen qHTS for inhibitors of ROR gamma transcriptional activity; Drosophila S2 Gal4-VP16 UAS-luciferase, luminescence, 20 h; Potency, µM (titrated, usually from 53.6 µM), for the others: top-dose activity, negative = inhibition, actives largely listed as inhibitors; 3.5% of 310,000 active; AID 2546, 2010;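 further: Gal4-VP16 expression switched on by copper sulfate through the metallothionein promoter; potency means the concentration at half of the fitted maximal effect; nearly all actives have a fitted effect of over 50% in size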
IL-1B inflam inh: qHTS for Inhibitors of Inflammasome Signaling: IL-1-beta AlphaLISA Primary Screen; THP-1 LPS/ATP IL-1B secretion, AlphaLISA, 16 h; stronger effect = lower value; 4.7% of 360,000 active; activity change, % at 57.5 µM; AID 743279, 2014; in the data active means activity change below about -50%; inconclusive means mostly about -30% to -49%
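Secreted IL-1B measured by AlphaLISA bead assay after 16 h compound exposure of THP-1 cells; compounds (final up to 57.5 uM) added 1 h before LPS (250 ng/mL) and ATP (1.25 mM) stimulation; lower signal means less secretion.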
TDP1 cell CPT: qHTS for Inhibitors of human tyrosyl-DNA phosphodiesterase 1 (TDP1): qHTS in cells in presence of CPT | Potency, µM (top dose mostly 46.2 µM), for inactives: top-dose activity change, negative = growth inhibition, actives largely listed as inhibitors | chicken DT40 Tdp1-/-;hTDP1 cells + 20 nM CPT, ATP luminescence, 48 h | 12% of 420,000 active | AID 686979, 2013; further: potency means the concentration at half of the fitted maximal effect; nearly all actives have a fitted effect of over 55% in size
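Chicken DT40 Tdp1-/- cells stably complemented with human TDP1 were seeded at 400 cells/well in medium containing 20 nM camptothecin, exposed to pin-transferred compounds, and grown at 37 °C for at least 48 hr. Viability was read as ATP luminescence.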
LDHA block: qHTS assay for inhibitors of human lactate dehydrogenase | 0.15% of 480,000 active | purified LDHA, NADH/diaphorase-resazurin fluorescence; stronger effect = lower value | AID 1347041, 2019 | activity change, % (values are at about 110 or 230 µM); in the data active means activity change below about -30%; inconclusive means mostly about -25% to -30%;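 further: plate controls were DMSO wells for no effect and wells without enzyme for full effect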
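Remaining NADH was detected by diaphorase (0.133 mg/mL) converting 37 µM resazurin to fluorescent resorufin, read at 0 and 20 minutes. The preceding 5-minute room-temperature reaction used 2 nM LDHA, 0.2 mM sodium pyruvate and 0.06 mM NADH at pH 7.4.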
TDP1 cell noCPT: qHTS for Inhibitors of human tyrosyl-DNA phosphodiesterase 1 (TDP1): qHTS in cells in absence of CPT; DT40 Tdp1-/- hTDP1 cells, no CPT, ATP luminescence, 48 h; Potency, µM (highest dose often 46.2 µM), for the others: at the top dose activity change, negative = growth inhibition, actives largely listed as inhibitors; 15% of 420,000 active; further: potency means the concentration at half of the fitted maximal effect; nearly all actives have a fitted effect of over 55% in size
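Cells were dispensed at 400 per well, compounds added by pin tool, plates incubated ≥48 hr at 37 °C, then CellTiter-Glo added for 30 min at room temperature before luminescence reading. Line: DT40 Tdp1-/- complemented with hTDP1; camptothecin omitted.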
RORgamma inh: qHTS for inhibitors of ROR gamma transcriptional activity | Potency, µM (doses to about 53.6 µM), for the others: at the top dose activity change, negative = inhibition, most hits filed as inhibitors | AID 2551, 2010 | Nuclear receptor ROR-gamma (Mus musculus), P51450 | Drosophila S2 Gal4-RORgamma UAS-luciferase reporter, 20 h | 5.4% of 310,000 active; further: potency means the concentration at half of the fitted maximal effect; nearly all actives have a fitted effect of over 60% in size
Target sequence (P51450 whole entry, looked up, the tested form may be a part): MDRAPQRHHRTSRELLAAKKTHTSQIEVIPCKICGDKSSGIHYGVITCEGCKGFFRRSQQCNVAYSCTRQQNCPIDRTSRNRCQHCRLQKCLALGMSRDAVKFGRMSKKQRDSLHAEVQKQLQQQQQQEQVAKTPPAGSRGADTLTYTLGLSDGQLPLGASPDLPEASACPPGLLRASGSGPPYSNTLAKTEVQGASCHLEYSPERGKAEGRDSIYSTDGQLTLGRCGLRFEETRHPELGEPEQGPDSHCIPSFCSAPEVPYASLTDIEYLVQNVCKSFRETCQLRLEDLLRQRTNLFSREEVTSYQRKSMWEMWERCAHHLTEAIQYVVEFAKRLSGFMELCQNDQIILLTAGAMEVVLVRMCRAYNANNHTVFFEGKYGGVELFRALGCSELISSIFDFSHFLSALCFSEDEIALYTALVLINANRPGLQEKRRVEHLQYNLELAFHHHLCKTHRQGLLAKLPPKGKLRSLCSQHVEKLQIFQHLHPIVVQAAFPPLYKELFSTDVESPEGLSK
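Using a luciferase readout, inhibitors were identified by reduced reporter activity in Drosophila cells coexpressing a copper-inducible Gal4–ROR gamma fusion and UAS-driven Photinus luciferase, incubated 20 hr after 700 uM copper sulfate.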
An asterisk follows results filed as active; ? = inconclusive; . = no result shown; [ ] = remark or other dose. Unless noted, the call rests on the fitted dose curve; in most records, active means well fitted curve in the direction sought with a large enough effect; inconclusive means small, poorly fitted or top-dose-only effect, or another doubt; inactive means no such curve, though single readings can be large; an effect the other way counts as inactive or inconclusive. Unless noted, on the % scale 0 is the no-effect control and ±100 the full control effect.

SMILES	VP16 counter	IL-1B inflam inh	TDP1 cell CPT	LDHA block	TDP1 cell noCPT	RORgamma inh
c1ccc(C2Nc3cccc4cccc(c34)N2)cc1	-21.0%	38.9	18.4µM*	8.4	-88.7%	?
Cc1cc(NC(=O)C2CCCN(S(=O)(=O)c3ccc4[nH]c(=O)oc4c3)C2)ccc1Br (stereo not given)	.	.	.	4.2	.	.
Cc1ccc(NC(=O)C(C)N(c2ccc(C)c(C)c2)S(C)(=O)=O)cc1C (stereo not given)	.	.	.	-1.6	.	.
O=C(O)c1cccc(NC(=S)N/N=C/c2ccc([N+](=O)[O-])cc2)c1	.	.	.	-0.8	.	.
COc1ccc(-c2sc3ccccc3c2-c2cc(OC)ccc2C=O)cc1	.	78.1	?	-2.5	20.6µM*	.
CCC(C)NC(=O)c1ccc2c(c1)N(Cc1ccccc1)C(=O)CS2 (stereo not given)	-9.3%	-6.9	?	-12.1	?	-1.6%
Cc1ccc(F)cc1NCc1ccccc1C#N	.	.	.	7.2	.	.
Cc1ccc(-c2nnc(N3CCN(C(=O)c4ccco4)CC3)c3ccccc23)cc1	?	-63.2*	20.6µM*	0.7	?	-2.2%
COc1ccc(-c2nnc(SC(C)C(=O)NCc3ccc4c(c3)OCO4)n2Cc2ccco2)cc1 (stereo not given)	1.7%	-13.8	?	-7.1	14.6µM*	23.4%
Cc1cc(Nc2ccccc2)nc2cc(O)ccc12	-12.3%	29.4	-27.7%	-2.4	-27.1%	?
CCOc1ccccc1NC(=O)c1nc[nH]c1C(=O)Nc1ccccc1OCC	3.98µM*	24.9	16.4µM*	-4.6	?	2µM*
Cc1cccc(NC(=O)C(=O)NCC(c2cccnc2)N2CCOCC2)c1 (stereo not given)	.	.	-19.6%	1.5	-28.5%	.
Cc1ccccc1NC(=O)CC1SC(=O)N(c2ccccc2)C1=O (stereo not given)	0.9%	24.7	6.51µM*	0.6	4.61µM*	?
CCOC(=O)c1cc(-c2ccc(F)cc2)n(CCC(=O)NC2CCC(C)CC2)c1C (stereo not given)	.	.	?	-0.7	16.4µM*	.
COC(=O)c1cccc(COC(=O)c2ccc3c(c2)OCCCO3)c1	.	.	.	5.0	.	.
CCC(c1nnnn1-c1ccc2c(c1)OCCO2)N1CCN(CCN2CCOCC2)CC1 (stereo not given)	.	-0.5	-6.6%	-4.9	6.7%	.
COc1cccc(CSc2nc3n(n2)C(CC(C)C)C(C(=O)Nc2ccccc2OC)=C(C)N3)c1 (stereo not given)	.	.	18.4µM*	-1.9	13µM*	.
O=[N+]([O-])c1ccc(N/N=C/c2cccc(O)c2O)c(S(=O)(=O)N2CCOCC2)c1	-8.8%	27.2	10.3µM*	7.2	13µM*	-7.9%
CC1=C(C(=O)Nc2ccccc2)C(c2sccc2C)n2nc(-c3ccccc3)nc2N1 (stereo not given)	.	.	.	-5.9	.	.
O=C(CN1CC[n+]2c(-c3cccs3)csc21)c1ccc(-c2ccccc2)cc1	-22.7%	-88.7*	9.2µM*	-8.9	8.2µM*	5.3%
COC(=O)C1CCN(c2nc3ccccc3nc2C(C#N)C(=O)NCc2ccccc2)CC1 (stereo not given)	.	.	.	-15.5	.	.
COc1ccc(C(=O)NNC(=S)NC(=O)c2ccco2)cc1	4.4%	122.5	5.17µM*	0.2	8.2µM*	-12.5%
CCOC(=O)CN1NC2(CCCC(C)C2)NC1=S (stereo not given)	?	6.9	9.6%	-9.0	-7.0%	?
Cn1c(Cn2nnc3ccccc32)nnc1SCC(N)=O	-13.0%	23.8	-16.1%	1.8	-11.5%	19.4%
CC1CCCN(c2nc(-c3ccccn3)nc3ccccc23)C1 (stereo not given)	.	.	.	-1.1	.	.
SMILES	VP16 counter	IL-1B inflam inh	TDP1 cell CPT	LDHA block	TDP1 cell noCPT	RORgamma inh
Cc1ccc(-c2cc(C(=O)N3CCN(Cc4ccc(C#N)cc4)CC3)c3ccccc3n2)o1	.	.	.	3.0	.	.
CCOc1ccc(CNc2cccc(C)c2)cc1	.	.	.	4.5	.	.
CNC(=O)c1nn(-c2ccc(Cl)cc2)ccc1=O	-4.4%	-0.1	-0.5%	-1.0	-1.2%	-13.1%
COc1cc(NC(=O)c2oc3c(c2C)-c2nn(Cc4cccc(Cl)c4)cc2CC3)cc(OC)c1	.	.	?	1.9	?	.
O=C(NCc1ccccc1)C(c1ccc(C(F)(F)F)cc1)n1c(=O)c(-c2ccco2)nc2ccccc21 (stereo not given)	.	0.0	?	1.9	20.6µM*	.
Fc1cccc(CCN2CCNC[C@H]2Cc2cccc3ccccc23)c1	.	-59.6*	?	3.6	?	.
NCCCNCCCCNC(=O)C(O)NC(=O)CCCCCCN=C(N)N (stereo not given)	.	.	1.19µM*	.	1.19µM*	.
CCCCn1c(=O)n(CC(=O)Nc2cc(C)on2)c(=O)c2c1ncn2Cc1ccccc1	.	.	.	1.2	.	.
CCOC(=O)C1C(=O)C=C(Nc2ccc(C(F)(F)F)cc2)CC1c1ccccc1 (stereo not given)	.	.	.	1.6	.	.
Cn1c(=O)c2c(ncn2CC(O)c2cccc(F)c2)n(C)c1=O (stereo not given)	.	.	.	0.3	.	.
CCCCC(=O)NC(c1ccc(OC)cc1)c1ccc2cccnc2c1O (stereo not given)	.	116.5	5.8µM*	3.7	9.2µM*	.
Cc1ccc(SC(=O)c2c([N+](=O)[O-])c(C)nn2C)cc1	3.55µM*	-65.4*	18.4µM*	-12.9	14.6µM*	3.98µM*
O=C1CSc2ccc(C(=O)NCCc3ccc(Cl)cc3Cl)cc2N1	.	-5.3	?	-4.1	14.6µM*	.
CC(C)CN1C(=O)c2ccc(C(=O)Nc3ccc(OCC(=O)O)cc3)cc2C1=O	-8.5%	-7.9	-5.7%	-8.5	-1.2%	-8.2%
COc1ccc(S(=O)(=O)Nc2ccc(NC(C)=O)cc2)cc1	9.5%	32.4	-18.0%	1.9	?	14.1%
Oc1nc(Nc2ccc(F)cc2)sc1/C=C1\C=Nc2ccccc21	-1.1%	-78.1*	?	-9.5	-29.6%	?
COc1ccc(C(CNC(=O)c2cc(C)oc2C)N2CCOCC2)cc1 (stereo not given)	13.8%	-3.9	?	0.8	?	-32.0%
O=C(Nc1ccccn1)c1ccc(C2SCCCS2)cc1	.	.	.	3.2	.	.
COc1ccc(C(=O)Nc2cccc(C)n2)cc1S(=O)(=O)N1CCCc2ccccc21	.	?	?	-4.5	16.4µM*	.
Cc1nc2sc3c(c2c2nc(C(=O)NCCN(C)C)nn12)CC(C)CC3 (stereo not given)	.	.	.	11.4	.	.
Cc1cc2nc(-c3cccc(NC(=O)c4ccccc4[N+](=O)[O-])c3)oc2cc1C	.	.	.	-2.3	.	.
COc1ccc(C(NC(=O)C2CCN(CCc3ccccc3)CC2)c2ccccn2)cc1 (stereo not given)	.	-0.1	-4.4%	-3.3	-5.6%	.
COc1ccc(CNC(=O)C(C#N)c2nc3ccccc3nc2N2CCN(C)CC2)cc1 (stereo not given)	-10.7%	-51.7*	?	-6.6	-29.3%	-18.0%
COC(=O)c1cccc(S(=O)(=O)N(Cc2ccco2)Cc2cc3cc(OC)ccc3[nH]c2=O)c1	-24.2%	-4.0	29.1µM*	9.0	?	4.0%
O=C(CN1CCN(Cc2ccc(F)cc2)CC1)Nc1nc2ccccc2s1	-3.6%	-6.6	-28.4%	-2.9	25.9µM*	7.0%
COCCCNCCOCCOc1ccccc1-c1ccccc1	-8.5%	-22.0	?	-10.8	?	-11.1%
CCCCCCCCCCN(CCCCCCCCCC)c1ccc(/C=C/c2ccnc3ccccc23)cc1	.	.	-24.2%	1.9	-27.6%	.
